Screens: PubChem, The Scripps Research Institute Molecular Screening Center
The list is not random: actives were taken first. Their share in the collection is about 4.1%.
PRMT1 FP inh – PRMT1 methyltransferase inhibitors, primary screen, biochemical, fluorescence polarization; recombinant PRMT1, activity-based probe fluorescence polarization; 370,000 tested, 1.3% active; inhibition, % at 2.79 µM; Protein arginine N-methyltransferase 1 (Homo sapiens), Q99873;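 active means inhibition above about 21% made by adding two undisclosed values, limit read from the data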
Target sequence (Q99873 whole entry, looked up): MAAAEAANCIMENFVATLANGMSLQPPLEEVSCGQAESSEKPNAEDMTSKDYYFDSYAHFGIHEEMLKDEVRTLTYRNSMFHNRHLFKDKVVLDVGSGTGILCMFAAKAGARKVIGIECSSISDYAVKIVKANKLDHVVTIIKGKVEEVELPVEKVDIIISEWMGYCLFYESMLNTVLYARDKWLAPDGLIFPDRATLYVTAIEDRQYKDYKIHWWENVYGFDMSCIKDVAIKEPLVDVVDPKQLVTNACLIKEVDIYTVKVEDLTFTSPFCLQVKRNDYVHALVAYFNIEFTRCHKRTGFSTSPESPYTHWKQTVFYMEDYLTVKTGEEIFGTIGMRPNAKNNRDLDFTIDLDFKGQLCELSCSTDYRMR
ABHD5-PLIN5 inh – ABHD5-PLIN5 interaction inhibitors, primary screen, cell lysate, split luciferase complementation, luminescence. inhibition, % at 4 µM. Split G. princeps luciferase complementation, 4 h. Perilipin-5 (Homo sapiens) + 1-acylglycerol-3-phosphate O-acyltransferase ABHD5 (Homo …. 360,000 tested, 0.78% active;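 active means inhibition above the mean inhibition across every tested compound plus 3 SD, cut at about 22% in these data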;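 further: 0% = DMSO only wells and the 100% control is not disclosed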
UHRF1 MBD2 ctr – UHRF1 methylated DNA binding inhibitors, primary screen, counter-screen for MBD2 inhibitor project, biochemical, TR-FRET, human UHRF1, single concentration. AID 687016, 2013. UHRF1 binding to methylated oligo. 370,000 tested, 0.75% active. inhibition, % at 4.4 µM. E3 ubiquitin-protein ligase UHRF1 (Homo sapiens), Q96T88; in the data active means inhibition above about 21%;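 further: UHRF1 SRA domain binding a hemimethylated CpG hairpin DNA probe; 0% = median of test compound wells and 100% = reference inhibitor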
MBD2 DNA inh – inhibitors of MBD2 binding to methylated DNA, primary screen, biochemical, TR-FRET, DNA-binding domain, human; inhibition, % at 4.4 µM; MBD2 binding to methylated oligonucleotide; Methyl-CpG-binding domain protein 2 (Homo sapiens), Q9UBB5; 370,000 tested, 0.31% active; in the data active means inhibition above about 13%
rCAG RNA binder – binders of r(CAG) RNA repeats, primary screen, biochemical, fluorescence. r(CAG) RNA repeat, TO-PRO-1 dye displacement fluorescence. inhibition, % at 3 µM. 370,000 tested, 1.3% active;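 active means inhibition above the plate cutoff, the mean of all test compounds on that plate plus 3 SD, cut at about 35% in these data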;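 further: 0% = DMSO alone and 100% = 100 µM mitoxantrone as full dye displacement; higher means more dye released from RNA so lower well fluorescence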
LEDGF integ inh – blockers of LEDGF/p75-dependent integrase strand transfer – biochemical, TR-FRET, high throughput, primary screen; inhibition, % at 3.7 µM; HIV-1 integrase (with human LEDGF/p75); TR-FRET IN-LEDGF/p75 DNA integration, Eu/Cy5; 370,000 tested, 0.64% active;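 active means inhibition above the screen-wide mean plus 3 SD, cut at about 13% in these data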;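 further: signal is the Cy5 over europium emission ratio at 671 and 618 nm; 0% = plate median of compound wells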
rCAG bind conf – small molecules binding CAG repeat RNA – biochemical, fluorescence, confirmation; 4,300 tested, 70% active; AID 652065, 2013; r(CAG) RNA repeat, TO-PRO-1 dye displacement fluorescence; inhibition, % at 3 µM; shares compounds with rCAG RNA binder;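 active means inhibition above a per-plate cutoff, the mean inhibition of sample wells plus 3 SD, cut at about 35% in these data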;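 further: loss of TO-PRO-1 fluorescence as compound displaces dye from 1x1 AA loop RNA; 0% = DMSO only wells and 100% = 100 µM mitoxantrone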
DNA CAG counter – displacement of TO-PRO-1 from CAG DNA duplex, counter-screen for rCAG RNA repeat binder project, biochemical, fluorescence, TO-PRO-1 dye, d(CAG) DNA oligo; 4,300 tested, 94% active; shares compounds with rCAG RNA binder; inhibition, % at 3 µM; d(CAG) DNA oligo TO-PRO-1 dye displacement;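 active means inhibition above its plate's cutoff, the mean test-well inhibition plus 3 SD, cut at about 4.8% in these data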;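 further: 0% = DNA dye mix with DMSO and 100% = 100 µM mitoxantrone; hits displace the dye from DNA and so lower well fluorescence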
Active calls of the source: *.

`Cc1ccccc1-c1ccc(C(=O)NCc2ccccc2)o1` gave PRMT1 FP inh -3, ABHD5-PLIN5 inh -3, UHRF1 MBD2 ctr 1, MBD2 DNA inh -4, rCAG RNA binder -1 and LEDGF integ inh 1.
`Cc1cccc(N2C(=O)C(O)=C(C(=O)c3cccs3)C2c2cccc(Oc3ccccc3)c2)n1` (configuration not stated) gave PRMT1 FP inh 5, ABHD5-PLIN5 inh -6, UHRF1 MBD2 ctr 0, MBD2 DNA inh -4, rCAG RNA binder 45*, LEDGF integ inh 0, rCAG bind conf 40* and DNA CAG counter 10*.
Screening O=C(O)CC(NC(=O)C1c2ccccc2Oc2ccccc21)c1ccc(Cl)cc1 (configuration not stated) returned PRMT1 FP inh 3, ABHD5-PLIN5 inh -1, UHRF1 MBD2 ctr 7, MBD2 DNA inh 2, rCAG RNA binder 39*, LEDGF integ inh 0, rCAG bind conf 26 and DNA CAG counter 4.
`COC(=O)C1=C(C)N(C)C(=NCc2ccc3c(c2)OCO3)NC1c1cccc(Cl)c1` (configuration not stated) gave PRMT1 FP inh 1, UHRF1 MBD2 ctr 4, MBD2 DNA inh 0, rCAG RNA binder 10 and LEDGF integ inh 1.
`COc1cccc(CNC(=O)CN2CCCc3ccccc32)c1` gave PRMT1 FP inh 6, UHRF1 MBD2 ctr 3, MBD2 DNA inh 1, rCAG RNA binder 1 and LEDGF integ inh -5.
For COc1ccc(C(=O)N/C(=C\c2ccco2)C(=O)OCc2ccco2)cc1 the results were PRMT1 FP inh 15, ABHD5-PLIN5 inh 4, UHRF1 MBD2 ctr 3, MBD2 DNA inh 0, rCAG RNA binder 10 and LEDGF integ inh 9.
COc1ccccc1Cc1c(-c2ccc(OC)c(OC)c2)nc2ccc(Cl)cn12 was read as PRMT1 FP inh 0, ABHD5-PLIN5 inh -8, UHRF1 MBD2 ctr 9, MBD2 DNA inh 1, rCAG RNA binder 20 and LEDGF integ inh 5.
`N=C1/C(=C\c2ccc(-c3cccc(C(=O)O)c3)o2)C(=O)N=C2SC=C(c3ccccc3)N12` gave PRMT1 FP inh 22*, ABHD5-PLIN5 inh 0, UHRF1 MBD2 ctr 14, MBD2 DNA inh 4, rCAG RNA binder 86*, LEDGF integ inh 12, rCAG bind conf 91* and DNA CAG counter 70*.
N=c1c(S(=O)(=O)c2ccc(Cl)cc2)cc2c(=O)n3ccccc3nc2n1Cc1ccco1 was read as PRMT1 FP inh 16, ABHD5-PLIN5 inh 28*, UHRF1 MBD2 ctr -4, MBD2 DNA inh 3, rCAG RNA binder 36*, LEDGF integ inh 8, rCAG bind conf 56* and DNA CAG counter 25*.
For CCN(CC)C(=O)CC[C@H]1CC[C@]2(CCCN(Cc3nccn3C)C2)O1 the results were PRMT1 FP inh 2, UHRF1 MBD2 ctr 0, MBD2 DNA inh 3, rCAG RNA binder 0 and LEDGF integ inh -3.
Screening CCOc1ccc2nc(NC(=O)Nc3cccs3)sc2c1 returned PRMT1 FP inh 0, ABHD5-PLIN5 inh 0, UHRF1 MBD2 ctr -2, MBD2 DNA inh -4, rCAG RNA binder 64*, LEDGF integ inh -2, rCAG bind conf 29 and DNA CAG counter 28*.
Cc1ccc(C2C3=C(CCCC3=O)Nc3[nH]c(=S)[nH]c(=O)c32)cc1 (configuration not stated) was read as PRMT1 FP inh 17, ABHD5-PLIN5 inh -23, UHRF1 MBD2 ctr -2, MBD2 DNA inh 0, rCAG RNA binder 17 and LEDGF integ inh -1.
`CC1=Nc2ccc(C)cc2/C1=C/c1c(N)n2c(S(=O)(=O)C(C)C)nsc2nc1=O` gave PRMT1 FP inh 3, ABHD5-PLIN5 inh 2, UHRF1 MBD2 ctr -1, MBD2 DNA inh 0, rCAG RNA binder 80*, LEDGF integ inh 1, rCAG bind conf 75* and DNA CAG counter 37*.
Screening Cc1nc2sc(C(c3ccccc3)N3CCOCC3)c(O)n2n1 (configuration not stated) returned PRMT1 FP inh 0, ABHD5-PLIN5 inh 3, UHRF1 MBD2 ctr -4, MBD2 DNA inh 0, rCAG RNA binder -1 and LEDGF integ inh -1.
`O=C(NNC(=S)NC1CCCCC1)c1sc2ccccc2c1Cl` gave PRMT1 FP inh -1, ABHD5-PLIN5 inh -15, UHRF1 MBD2 ctr -5, MBD2 DNA inh 2, rCAG RNA binder 83*, LEDGF integ inh 1, rCAG bind conf 82* and DNA CAG counter 54*.
For CCN(CC)C(=O)CC[C@H]1CC[C@]2(CCCN(Cc3ccc(Br)cc3)C2)O1 the results were PRMT1 FP inh 3, UHRF1 MBD2 ctr 3, MBD2 DNA inh 0, rCAG RNA binder 0 and LEDGF integ inh 3.
Screening C[C@H]1O[C@@H](n2c3ccc(Cl)cc3c3ccc4c5cc(Cl)ccc5[nH]c4c32)[C@H](O)[C@H](O)[C@H]1O returned PRMT1 FP inh 0, UHRF1 MBD2 ctr 1, MBD2 DNA inh 0, rCAG RNA binder 78*, LEDGF integ inh 0, rCAG bind conf 54* and DNA CAG counter 43*.
O=C(Nc1ccc(S(=O)(=O)Nc2cnc3ccccc3n2)cc1)c1ccc(Cl)c([N+](=O)[O-])c1 was read as PRMT1 FP inh 3, ABHD5-PLIN5 inh -12, UHRF1 MBD2 ctr -1, MBD2 DNA inh 3, rCAG RNA binder 79*, LEDGF integ inh -1, rCAG bind conf 67* and DNA CAG counter 30*.
C[C@H]1[C@@H](NC(=O)c2cccc(N(C)C)c2)CC[C@@]23CCCN2C(=O)CCC[C@@H]13 was read as PRMT1 FP inh 0, UHRF1 MBD2 ctr -1, MBD2 DNA inh 0 and LEDGF integ inh 2.
For Cc1ccc(S(=O)(=O)NNC(=O)c2sc(NS(=O)(=O)c3ccccc3)nc2C)cc1 the results were PRMT1 FP inh 6, ABHD5-PLIN5 inh 3, UHRF1 MBD2 ctr 0, MBD2 DNA inh 4, rCAG RNA binder 22 and LEDGF integ inh -2.
